Results on one sequence are retold here after paper PMC7862700, “An all-to-all approach to the identification of sequence-specific readers for epigenetic DNA modifications on cytosine”.

Holding throughout (experiment): DAPPL (digital affinity profiling via proximity ligation, sequencing); 10 mM Tris-HCl pH 7.5, 50 mM NaCl, 1 mM DTT, 4% glycerol, room temperature, 30 min; GST-TFs on glutathione beads, 16-mer random dsDNA library, 0.1% formaldehyde crosslink after washing; high values mean tight binding
One experiment has as its target T1, FLI1 (Homo sapiens, UniProt Q01543 1-452).
T1 sequence: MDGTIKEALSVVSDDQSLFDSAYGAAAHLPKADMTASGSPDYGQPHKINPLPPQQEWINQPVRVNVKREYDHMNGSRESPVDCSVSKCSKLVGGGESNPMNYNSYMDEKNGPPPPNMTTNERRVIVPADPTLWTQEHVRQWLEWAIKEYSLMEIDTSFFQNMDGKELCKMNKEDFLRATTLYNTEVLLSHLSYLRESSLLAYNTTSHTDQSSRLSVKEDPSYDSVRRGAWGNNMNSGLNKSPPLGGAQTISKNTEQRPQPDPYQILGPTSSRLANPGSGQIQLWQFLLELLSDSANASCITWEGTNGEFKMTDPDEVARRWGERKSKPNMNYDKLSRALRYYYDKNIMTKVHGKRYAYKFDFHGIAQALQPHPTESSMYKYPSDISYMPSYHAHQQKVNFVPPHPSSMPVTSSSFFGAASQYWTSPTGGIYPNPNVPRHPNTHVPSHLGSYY
The note with it: protein: recombinant; tags: N-terminal GST; dsDNA, one strand shown. The method, boiled down: (§1)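 The binding signal reported is, for every hexamer, its read frequency for a factor over its read frequency for the tag-only sample. Reads came from pools of yeast-expressed, GST-fused human transcription factors on glutathione beads, barcoded with DNA and mixed with that sample, which were incubated with 200 nmole of a random double-stranded 16-mer DNA library in Tris/NaCl/DTT/glycerol buffer at room temperature for 30 min. After washing, the pools were crosslinked with 0.1% formaldehyde, proximity-ligated with BsaI/T4 ligase for 1 h at 37 °C, PCR-amplified and sequenced on an Illumina NextSeq500.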

The target in a further experiment is T2, ELK1 (Homo sapiens, UniProt P19419 1-428).
T2 sequence: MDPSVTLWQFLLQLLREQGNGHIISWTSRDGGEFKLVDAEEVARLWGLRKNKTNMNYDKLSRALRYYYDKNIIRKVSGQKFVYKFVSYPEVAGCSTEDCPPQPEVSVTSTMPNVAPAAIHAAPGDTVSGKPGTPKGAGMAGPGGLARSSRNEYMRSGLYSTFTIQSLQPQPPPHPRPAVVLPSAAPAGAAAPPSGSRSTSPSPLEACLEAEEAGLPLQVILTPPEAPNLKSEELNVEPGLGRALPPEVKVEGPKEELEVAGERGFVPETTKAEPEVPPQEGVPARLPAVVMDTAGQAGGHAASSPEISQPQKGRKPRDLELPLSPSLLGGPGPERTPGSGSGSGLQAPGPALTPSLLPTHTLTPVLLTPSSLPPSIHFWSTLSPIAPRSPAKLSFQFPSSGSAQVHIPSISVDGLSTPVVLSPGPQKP
The note with it: protein: recombinant; tags: N-terminal GST; dsDNA, one strand shown. In short, it runs like this: as §1

The next experiment addresses T3, GABPA (Homo sapiens, UniProt Q06546 1-454).
T3 sequence: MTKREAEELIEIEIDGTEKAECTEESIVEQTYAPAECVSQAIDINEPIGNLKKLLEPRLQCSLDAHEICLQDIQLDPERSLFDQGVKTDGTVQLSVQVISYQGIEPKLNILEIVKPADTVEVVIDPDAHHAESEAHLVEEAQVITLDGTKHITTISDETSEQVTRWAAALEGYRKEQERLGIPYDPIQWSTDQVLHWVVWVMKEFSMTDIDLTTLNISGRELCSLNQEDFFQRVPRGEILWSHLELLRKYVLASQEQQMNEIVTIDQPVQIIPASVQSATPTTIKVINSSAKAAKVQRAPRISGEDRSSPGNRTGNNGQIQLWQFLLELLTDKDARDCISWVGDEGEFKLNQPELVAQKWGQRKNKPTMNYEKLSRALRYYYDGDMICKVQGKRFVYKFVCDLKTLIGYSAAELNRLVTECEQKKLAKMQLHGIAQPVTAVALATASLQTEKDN
The following applies: protein: recombinant; tags: N-terminal GST; dsDNA, one strand shown. In short, it runs like this:
as §1

The target in another experiment is T4, ERG (Homo sapiens, UniProt P11308 1-479).
T4 sequence: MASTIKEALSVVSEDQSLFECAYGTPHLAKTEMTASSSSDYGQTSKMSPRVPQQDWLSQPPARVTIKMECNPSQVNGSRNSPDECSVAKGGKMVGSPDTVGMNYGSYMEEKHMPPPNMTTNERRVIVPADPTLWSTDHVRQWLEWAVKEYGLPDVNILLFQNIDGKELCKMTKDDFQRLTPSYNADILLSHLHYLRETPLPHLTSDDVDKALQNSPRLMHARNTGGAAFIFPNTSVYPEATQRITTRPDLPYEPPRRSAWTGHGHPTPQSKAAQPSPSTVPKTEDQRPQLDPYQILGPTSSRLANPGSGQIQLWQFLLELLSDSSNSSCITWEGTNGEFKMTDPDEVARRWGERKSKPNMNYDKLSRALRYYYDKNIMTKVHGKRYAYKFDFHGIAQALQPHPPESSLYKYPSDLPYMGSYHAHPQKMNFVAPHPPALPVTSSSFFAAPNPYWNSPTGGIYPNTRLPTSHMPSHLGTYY
The following applies: protein: recombinant; tags: N-terminal GST; dsDNA, one strand shown. The method, boiled down: as §1

The next experiment concerns the target ELF1 (Homo sapiens, UniProt P32519 1-619). The note with it: protein: recombinant; tags: N-terminal GST; dsDNA, one strand shown. In short, it runs like this: as §1
A further experiment has as its target T5, EHF (Homo sapiens, UniProt Q9NZC4 1-300).
T5 sequence: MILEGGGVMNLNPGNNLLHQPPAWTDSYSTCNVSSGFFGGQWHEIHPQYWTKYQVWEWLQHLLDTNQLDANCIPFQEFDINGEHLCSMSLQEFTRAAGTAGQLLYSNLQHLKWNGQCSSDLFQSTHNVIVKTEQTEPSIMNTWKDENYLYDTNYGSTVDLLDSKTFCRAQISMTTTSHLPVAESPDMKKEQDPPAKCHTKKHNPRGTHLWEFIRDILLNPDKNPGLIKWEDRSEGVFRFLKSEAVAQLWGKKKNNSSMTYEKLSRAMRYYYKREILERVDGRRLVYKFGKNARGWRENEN
The note with it: protein: recombinant; tags: N-terminal GST; dsDNA, one strand shown. In short, it runs like this: as §1

The next experiment concerns the target SPI1 (Homo sapiens, UniProt P17947 1-270). The following applies: protein: recombinant; tags: N-terminal GST; dsDNA, one strand shown. In short, it runs like this: as §1
The next experiment deals with SPIB (Homo sapiens, UniProt Q01892 1-262). The note with it: protein: recombinant; tags: N-terminal GST; dsDNA, one strand shown. The method, boiled down:
as §1

A further experiment concerns the target T6, ELK3 (Homo sapiens, UniProt P41970 1-407).
T6 sequence: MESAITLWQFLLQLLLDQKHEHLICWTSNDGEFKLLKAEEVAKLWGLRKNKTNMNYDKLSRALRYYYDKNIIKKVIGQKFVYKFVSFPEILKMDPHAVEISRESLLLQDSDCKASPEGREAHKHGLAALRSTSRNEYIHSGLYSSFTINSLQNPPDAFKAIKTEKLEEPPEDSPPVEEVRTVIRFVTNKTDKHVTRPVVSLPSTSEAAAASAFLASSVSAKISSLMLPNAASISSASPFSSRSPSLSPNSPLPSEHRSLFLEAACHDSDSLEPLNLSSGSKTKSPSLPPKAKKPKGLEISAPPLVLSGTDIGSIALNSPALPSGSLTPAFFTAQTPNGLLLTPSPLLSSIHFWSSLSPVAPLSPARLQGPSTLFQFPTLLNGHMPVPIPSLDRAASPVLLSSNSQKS
The following applies: protein: recombinant; tags: N-terminal GST; dsDNA, one strand shown. In short, it runs like this: as §1

A further experiment addresses T7, FEV (Homo sapiens, UniProt Q99581 1-238).
T7 sequence: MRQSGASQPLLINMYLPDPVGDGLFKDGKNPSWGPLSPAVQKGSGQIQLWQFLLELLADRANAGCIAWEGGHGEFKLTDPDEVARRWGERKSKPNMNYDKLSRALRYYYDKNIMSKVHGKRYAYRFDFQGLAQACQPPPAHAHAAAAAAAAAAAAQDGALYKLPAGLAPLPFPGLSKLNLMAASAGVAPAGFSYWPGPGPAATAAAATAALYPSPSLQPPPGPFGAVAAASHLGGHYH
The following applies: protein: recombinant; tags: N-terminal GST; dsDNA, one strand shown. The method, boiled down: as §1

A further experiment addresses ETV5 (Homo sapiens, UniProt P41161 1-510). The following applies: protein: recombinant; tags: N-terminal GST; dsDNA, one strand shown. The method, boiled down: as §1
In the next experiment the target is HSF1 (Homo sapiens, UniProt Q00613 1-529). The note with it: protein: recombinant; tags: N-terminal GST; chain copies: 3; dsDNA, one strand shown. The method, boiled down: as §1
Sequence of HSF1 (Q00613 whole entry): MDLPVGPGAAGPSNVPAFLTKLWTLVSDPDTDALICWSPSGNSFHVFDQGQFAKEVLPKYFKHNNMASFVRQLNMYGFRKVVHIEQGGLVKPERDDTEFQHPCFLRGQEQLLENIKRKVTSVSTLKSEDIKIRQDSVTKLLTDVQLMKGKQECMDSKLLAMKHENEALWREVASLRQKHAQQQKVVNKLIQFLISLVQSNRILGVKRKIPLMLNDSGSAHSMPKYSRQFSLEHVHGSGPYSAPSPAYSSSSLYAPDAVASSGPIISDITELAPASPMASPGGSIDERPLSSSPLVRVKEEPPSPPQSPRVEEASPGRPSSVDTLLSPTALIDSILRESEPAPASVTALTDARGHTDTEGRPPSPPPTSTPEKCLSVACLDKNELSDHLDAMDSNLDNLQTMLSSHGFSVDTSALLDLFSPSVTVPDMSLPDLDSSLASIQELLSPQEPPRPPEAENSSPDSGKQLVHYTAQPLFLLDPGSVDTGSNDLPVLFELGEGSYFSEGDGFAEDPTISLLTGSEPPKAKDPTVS
Another experiment has as its target T8, SPIC (Homo sapiens, UniProt Q8N5J4 1-248).
T8 sequence: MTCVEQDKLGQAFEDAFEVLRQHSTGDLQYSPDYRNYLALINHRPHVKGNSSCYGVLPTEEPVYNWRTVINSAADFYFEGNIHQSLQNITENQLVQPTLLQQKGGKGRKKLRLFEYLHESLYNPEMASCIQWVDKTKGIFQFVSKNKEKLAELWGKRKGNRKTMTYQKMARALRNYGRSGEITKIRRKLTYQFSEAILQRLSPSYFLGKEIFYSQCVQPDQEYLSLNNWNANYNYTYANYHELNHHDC
The following applies: protein: recombinant; tags: N-terminal GST; dsDNA, one strand shown. In short, it runs like this:
as §1

A further experiment concerns the target ELF4 (Homo sapiens, UniProt Q99607 1-663). The following applies: protein: recombinant; tags: N-terminal GST; dsDNA, one strand shown. In short, it runs like this:
as §1

In the next experiment the target is T9, ELK4 (Homo sapiens, UniProt P28324-2 1-405).
T9 sequence: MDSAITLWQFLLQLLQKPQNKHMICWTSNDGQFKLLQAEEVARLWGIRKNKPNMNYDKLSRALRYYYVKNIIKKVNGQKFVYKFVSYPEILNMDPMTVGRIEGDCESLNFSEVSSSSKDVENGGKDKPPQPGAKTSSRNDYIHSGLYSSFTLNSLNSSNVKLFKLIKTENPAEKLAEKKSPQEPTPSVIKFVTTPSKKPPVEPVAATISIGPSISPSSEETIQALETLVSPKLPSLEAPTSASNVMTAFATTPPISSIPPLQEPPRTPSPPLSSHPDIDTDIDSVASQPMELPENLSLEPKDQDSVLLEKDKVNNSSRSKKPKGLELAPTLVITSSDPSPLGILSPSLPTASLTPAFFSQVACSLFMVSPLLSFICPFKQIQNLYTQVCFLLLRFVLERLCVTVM
The note with it: protein: recombinant; tags: N-terminal GST; dsDNA, one strand shown. The method, boiled down: as §1

Another experiment addresses T10, ETV2 (Homo sapiens, UniProt O00321 1-342).
T10 sequence: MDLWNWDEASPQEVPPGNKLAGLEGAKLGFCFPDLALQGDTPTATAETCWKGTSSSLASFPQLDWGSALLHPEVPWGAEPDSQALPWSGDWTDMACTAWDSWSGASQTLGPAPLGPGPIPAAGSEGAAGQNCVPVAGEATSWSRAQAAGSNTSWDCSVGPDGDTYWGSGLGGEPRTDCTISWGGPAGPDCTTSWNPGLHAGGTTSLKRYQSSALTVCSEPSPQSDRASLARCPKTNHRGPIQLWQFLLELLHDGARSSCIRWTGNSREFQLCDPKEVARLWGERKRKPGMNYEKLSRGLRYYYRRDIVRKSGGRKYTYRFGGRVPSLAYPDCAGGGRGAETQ
The note with it: protein: recombinant; tags: N-terminal GST; dsDNA, one strand shown. In short, it runs like this: as §1

For a further experiment, the target named is T11, ELF3 (Homo sapiens, UniProt P78545 1-371).
T11 sequence: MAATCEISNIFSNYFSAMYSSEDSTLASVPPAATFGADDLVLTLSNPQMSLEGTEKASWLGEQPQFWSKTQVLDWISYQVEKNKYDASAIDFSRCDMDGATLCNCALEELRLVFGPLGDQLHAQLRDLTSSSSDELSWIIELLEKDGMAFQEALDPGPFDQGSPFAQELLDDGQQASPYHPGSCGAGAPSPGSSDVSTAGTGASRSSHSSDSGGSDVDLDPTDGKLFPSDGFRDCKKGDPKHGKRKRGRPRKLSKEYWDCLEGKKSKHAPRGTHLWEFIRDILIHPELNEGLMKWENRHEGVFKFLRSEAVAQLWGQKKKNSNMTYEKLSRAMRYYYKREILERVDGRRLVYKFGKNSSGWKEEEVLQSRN
The note with it: protein: recombinant; tags: N-terminal GST; dsDNA, one strand shown. In short, it runs like this: as §1

A further experiment concerns the target CRX (Homo sapiens, UniProt O43186 1-299). The note with it: protein: recombinant; tags: N-terminal GST; dsDNA, one strand shown. In short, it runs like this:
as §1

The target in a further experiment is ETV1 (Homo sapiens, UniProt P50549 1-477). The following applies: protein: recombinant; tags: N-terminal GST; dsDNA, one strand shown. The method, boiled down: as §1
Sequence of ETV1 (P50549 whole entry): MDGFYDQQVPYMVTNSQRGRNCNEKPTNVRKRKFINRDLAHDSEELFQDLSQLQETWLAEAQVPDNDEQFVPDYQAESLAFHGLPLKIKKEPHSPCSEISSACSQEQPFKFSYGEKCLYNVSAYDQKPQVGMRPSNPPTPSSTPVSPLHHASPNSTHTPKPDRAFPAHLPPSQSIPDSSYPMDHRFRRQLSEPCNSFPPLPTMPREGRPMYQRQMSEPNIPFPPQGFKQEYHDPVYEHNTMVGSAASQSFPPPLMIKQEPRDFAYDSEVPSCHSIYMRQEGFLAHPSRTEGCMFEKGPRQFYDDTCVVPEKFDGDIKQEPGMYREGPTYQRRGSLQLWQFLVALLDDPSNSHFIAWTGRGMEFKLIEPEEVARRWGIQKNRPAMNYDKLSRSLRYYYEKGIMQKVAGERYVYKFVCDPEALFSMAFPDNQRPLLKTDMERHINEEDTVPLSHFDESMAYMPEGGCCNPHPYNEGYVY

Sequence of CRX (O43186 whole entry): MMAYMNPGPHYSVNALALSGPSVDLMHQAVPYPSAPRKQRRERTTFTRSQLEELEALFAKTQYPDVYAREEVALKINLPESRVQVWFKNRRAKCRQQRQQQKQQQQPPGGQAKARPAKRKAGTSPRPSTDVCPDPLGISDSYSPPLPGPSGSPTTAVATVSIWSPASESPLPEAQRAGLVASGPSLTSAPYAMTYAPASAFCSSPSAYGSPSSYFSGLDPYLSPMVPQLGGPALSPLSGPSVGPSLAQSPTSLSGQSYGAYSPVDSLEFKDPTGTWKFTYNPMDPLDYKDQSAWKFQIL
Sequence of SPIB (Q01892 whole entry): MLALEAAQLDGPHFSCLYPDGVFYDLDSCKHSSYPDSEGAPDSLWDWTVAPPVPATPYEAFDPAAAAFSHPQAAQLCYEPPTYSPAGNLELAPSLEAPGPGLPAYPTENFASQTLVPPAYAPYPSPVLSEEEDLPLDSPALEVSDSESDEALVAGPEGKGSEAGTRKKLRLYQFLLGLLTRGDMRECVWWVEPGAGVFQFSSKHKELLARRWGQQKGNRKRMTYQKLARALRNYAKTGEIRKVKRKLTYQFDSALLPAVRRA
Sequence of ELF1 (P32519 whole entry): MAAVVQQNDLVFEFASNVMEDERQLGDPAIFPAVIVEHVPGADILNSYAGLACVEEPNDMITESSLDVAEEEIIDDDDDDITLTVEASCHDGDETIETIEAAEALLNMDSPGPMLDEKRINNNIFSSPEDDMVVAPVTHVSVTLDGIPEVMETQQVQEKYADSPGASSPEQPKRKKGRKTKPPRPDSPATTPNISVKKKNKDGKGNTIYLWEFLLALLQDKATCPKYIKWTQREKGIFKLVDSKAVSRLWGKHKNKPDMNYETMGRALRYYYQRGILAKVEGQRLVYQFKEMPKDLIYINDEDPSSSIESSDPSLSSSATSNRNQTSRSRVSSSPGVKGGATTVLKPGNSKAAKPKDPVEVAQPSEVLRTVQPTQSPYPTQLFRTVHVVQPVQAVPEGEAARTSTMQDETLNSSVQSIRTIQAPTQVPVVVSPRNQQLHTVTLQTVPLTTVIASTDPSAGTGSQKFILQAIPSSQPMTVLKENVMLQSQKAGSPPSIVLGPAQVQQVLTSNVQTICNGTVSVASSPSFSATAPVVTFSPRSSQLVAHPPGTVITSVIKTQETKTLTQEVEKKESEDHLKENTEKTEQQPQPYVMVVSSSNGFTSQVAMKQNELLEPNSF
Sequence of ETV5 (P41161 whole entry): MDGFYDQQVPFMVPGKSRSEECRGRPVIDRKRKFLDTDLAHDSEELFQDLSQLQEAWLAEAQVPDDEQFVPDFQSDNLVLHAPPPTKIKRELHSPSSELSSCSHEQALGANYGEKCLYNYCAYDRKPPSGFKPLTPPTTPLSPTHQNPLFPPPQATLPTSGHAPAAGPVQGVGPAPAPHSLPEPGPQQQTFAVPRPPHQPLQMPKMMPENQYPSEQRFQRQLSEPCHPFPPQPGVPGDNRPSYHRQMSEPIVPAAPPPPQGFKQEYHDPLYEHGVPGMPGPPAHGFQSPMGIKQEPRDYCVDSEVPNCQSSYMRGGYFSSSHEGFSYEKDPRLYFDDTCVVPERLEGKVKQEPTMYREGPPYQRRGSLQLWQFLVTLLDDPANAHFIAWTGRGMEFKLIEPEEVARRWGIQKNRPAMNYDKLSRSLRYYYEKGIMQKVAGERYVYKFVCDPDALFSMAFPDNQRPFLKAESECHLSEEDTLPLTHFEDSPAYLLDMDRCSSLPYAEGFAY
Sequence of ELF4 (Q99607 whole entry): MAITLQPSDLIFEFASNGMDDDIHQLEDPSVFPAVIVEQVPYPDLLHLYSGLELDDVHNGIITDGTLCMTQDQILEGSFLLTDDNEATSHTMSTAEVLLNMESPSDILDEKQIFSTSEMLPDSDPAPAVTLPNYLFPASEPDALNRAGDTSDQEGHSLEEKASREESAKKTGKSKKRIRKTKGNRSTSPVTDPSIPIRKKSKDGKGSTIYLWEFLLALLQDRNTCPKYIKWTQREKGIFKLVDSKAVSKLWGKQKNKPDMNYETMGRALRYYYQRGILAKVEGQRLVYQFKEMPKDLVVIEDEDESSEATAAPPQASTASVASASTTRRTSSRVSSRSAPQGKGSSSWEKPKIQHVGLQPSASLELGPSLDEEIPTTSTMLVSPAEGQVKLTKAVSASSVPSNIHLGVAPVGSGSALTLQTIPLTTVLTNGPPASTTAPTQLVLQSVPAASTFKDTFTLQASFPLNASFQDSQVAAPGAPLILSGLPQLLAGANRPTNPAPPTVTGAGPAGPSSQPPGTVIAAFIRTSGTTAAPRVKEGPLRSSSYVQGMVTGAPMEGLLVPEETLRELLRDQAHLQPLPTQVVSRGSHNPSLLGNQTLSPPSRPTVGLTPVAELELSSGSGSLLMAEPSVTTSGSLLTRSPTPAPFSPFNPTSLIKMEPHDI

For CTCTAA, the binding signal is 1.3 fold enrichment (6-mer frequency, TF over GST control) with FLI1; 1.33 fold enrichment (6-mer frequency, TF over GST control) with ELK1; 1.28 fold enrichment (6-mer frequency, TF over GST control) in the experiment with GABPA; 1.32 fold enrichment (6-mer frequency, TF over GST control) with ERG; 1.37 fold enrichment (6-mer frequency, TF over GST control) with ELF1; 1.41 fold enrichment (6-mer frequency, TF over GST control) with EHF. The binding signal in the experiment with SPI1 is 1.35 fold enrichment (6-mer frequency, TF over GST control); with SPIB, 1.25 fold enrichment (6-mer frequency, TF over GST control); with ELK3, 1.43 fold enrichment (6-mer frequency, TF over GST control); with FEV, 1.29 fold enrichment (6-mer frequency, TF over GST control); in the experiment with ETV5, 1.37 fold enrichment (6-mer frequency, TF over GST control); with HSF1 it was 1.49 fold enrichment (6-mer frequency, TF over GST control). Also, the binding signal was 1.6 fold enrichment (6-mer frequency, TF over GST control) with SPIC; 1.31 fold enrichment (6-mer frequency, TF over GST control) in the experiment with ELF4; 1.22 fold enrichment (6-mer frequency, TF over GST control) in the experiment with ELK4; 1.37 fold enrichment (6-mer frequency, TF over GST control) with ETV2; 1.5 fold enrichment (6-mer frequency, TF over GST control) with ELF3; 2 fold enrichment (6-mer frequency, TF over GST control) in the experiment with CRX. For the same sequence, in the experiment with ETV1, the binding signal was 1.32 fold enrichment (6-mer frequency, TF over GST control).
